Shown is part of a subset that was picked to be rich in hits.
Tg IFNy HTS: inhibitors of Toxoplasma gondii growth with IFN-gamma; Toxoplasma gondii growth in IFN-gamma-treated host cells; stronger effect = lower value; activity change, negative = inhibition, % (no concentration beside the values); 3.8% of 69,000 active; AID 1259416; in the data active = activity change below about -70%, passing the limit was not always enough;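 also: host cells are HeLa cells infected with Toxoplasma gondii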
* hit, by the source's call; ! = not confirmed by another sample.

SMILES	Tg IFNy HTS
O=C(Cn1ncc2c(N3CCN(c4ccccn4)CC3)ncnc21)NCc1ccc(F)cc1	-100*
O=C1CSC(=O)N1CCS(=O)(=O)c1ccc(Cl)cc1	-1
O=C(NCCc1nc(-c2ccc(Cl)cc2)cs1)c1nn2cccnc2c1Cl	25
CCN(CCOc1cccc(Cl)c1)C(=O)c1ccc(=O)n(C)c1	-3
COCC(=O)N1C[C@@H](C)[C@H](OC)CN(C)C(=O)c2ccc(NC(=O)c3ccc(-c4ccccc4)cc3)cc2OC[C@H]1C	-103*
Cc1oc(-c2ccc(NC(=O)c3ccccc3)cc2)nc1Cn1cccn1	20
Cn1c(-c2ccc(Cl)cc2)n[nH]c1=S	-97*
CC(c1ccccn1)N(C)Cc1nc2ccccc2n1C(C)C (configuration not stated)	-20
CC(C)Cc1cc(C(=O)NCc2cnn3ccccc23)n(C)n1	-34
O=C(C1CCOC1)N1C[C@H]2CN(Cc3cccc(F)c3)C(=O)[C@@H]2C1 (some centres not stated)	-3
CS(=O)(=O)N1C[C@@H]2OCC[C@@H]2[C@H](C(=O)NCc2cccnc2)C1	16
O=C([C@@H]1CCO[C@@H]2CCN(Cc3ccccc3F)C[C@H]21)N1CCCO1	-2
O=c1cc(-c2ccccc2)c2cc(Cl)c(O)cc2o1	-1
Cc1nc(CC(NC(=O)c2cc(C(C)(C)C)[nH]n2)c2ccc(Cl)cc2)cc(=O)[nH]1 (configuration not stated)	7
c1coc(CN2C[C@@H]3CCCO[C@H]3[C@@H](N3CCCC3)C2)c1	-32
CC1CCCCN1C(=O)c1ccnn1-c1ccc2ccc(-c3ccccc3)cn12 (configuration not stated)	-85*
Cc1noc(CN2CCOc3c(O)cc(-c4ccc(C)s4)cc3C2)n1	0
COCCc1ncc(-c2nccn2-c2ccc(C)cc2Cl)cn1	-1
COc1ccc([C@H]2CC=CC[C@H](C)Oc3ccccc3C(=O)N(C)[C@@H](C(C)C)C(=O)N2)c(OC)c1 (mixture of isomers)	-11
C=Cc1cccc(CN2CCC(CNS(=O)(=O)N3CCCC3)C2)c1 (configuration not stated)	9
O=C(O)c1cccc(CC2CCN(C(=O)c3cccc4nccnc34)CC2)c1	3
C=CCC(C)(C)CN1C[C@H](O)[C@@H](N2CCN(C)CC2)C1	-2
COCC(=O)N1CCc2c([nH]c3ccccc23)C1c1ccc(F)cc1 (configuration not stated)	410
COc1ccc(-c2[nH]ncc2CNC(=O)c2ccc(N3CCOCC3)cc2)cc1	7
FC(F)(F)c1ccncc1-c1ncc(-c2cccc(Cl)c2)o1	-95*
SMILES	Tg IFNy HTS
COc1cccc(-c2ccc3c(c2)O[C@H](CN(C)Cc2cccnc2)[C@@H](C)CN([C@@H](C)CO)S3(=O)=O)c1	-64
COc1ccc(CNC(=O)c2nc(Nc3ccc(F)cc3)c3ccccc3n2)c(OC)c1	40
CCN1c2cc(C)ccc2-n2cccc2C12CCN(C(=O)c1ccccc1Br)CC2	-1
Cc1ccc(-c2nnc(CSc3n[nH]c(=O)n3-c3ccccc3C(F)(F)F)o2)cc1	13
COCCC(=O)N1CCC2(COCc3c(C)nc(NCC4CC4)nc32)C1 (configuration not stated)	-8
CCOc1ccccc1-c1nc(Cn2ccn3nc(-c4ccc(C)c(C)c4)cc3c2=O)c(C)o1	98
CCOC(=O)C(Cc1ccccc1)NC(=O)Nc1ccccc1 (configuration not stated)	1
Cc1cccc(C(=O)N2CC[C@H]3[C@H]2CCC(=O)N3c2cnn(C)c2)n1	7
Cc1cc(C)c(S(=O)(=O)Nc2cccc(C(F)(F)F)c2)c(C)c1	7
COc1ccc(-c2nc(C)c(CCNC(=O)C(=O)Nc3ccccc3C)s2)cc1OC	-76*
O=c1[nH]c(=O)n([C@H]2C[C@H](O)[C@@H](CO)O2)cc1Br	-45
CCN1c2cc(C)ccc2-n2cccc2C12CCN(S(=O)(=O)c1ccc3c(c1)oc(=O)n3C)CC2	61
CC(C)n1cnc2c(NCc3ccccc3)nc(NCCCO)nc21	-5
CN1CCC2(CCN(C(=O)c3cc(C(F)(F)F)[nH]n3)CC2)C1	-2
O=C(NCc1ccc2c(c1)OCO2)c1ccccc1C1CCNC1 (configuration not stated)	-2
Fc1ccc(Cn2ncc3c2CN(c2nc4ccccc4o2)C3)cc1	-59
O=S(=O)(Nc1ccccc1N1CCOCC1)c1cccc2nonc12	-45
Cc1c(C(=O)Nc2ccc(N3CCC(N4CCOCC4)CC3)c(C#N)c2)cnn1-c1ccc(Cl)cc1	-84*
CC(C)N1CCOCC2(CN(CC3CC3)CCO2)C1 (configuration not stated)	50
OC1(C(F)(F)F)CC(c2ccc3c(c2)Nc2ccccc2S3)=NN1 (configuration not stated)	-49
Cc1ccc(OCCN(C)Cc2ccnc(C(C)C)n2)c(C)c1	7
COc1ccc(-c2ccc(=O)[nH]n2)cc1	-115*
CCN1c2cc(C)ccc2-n2cccc2C12CCN(C(=O)Nc1cccc(OC)c1)CC2	-59
c1coc(-c2nnc3n2C2(CCCC2)Cc2ccccc2-3)c1	40
CCO[C@H]1CCN(C(=O)c2cnc(C)cn2)[C@H]1Cc1ccccc1	3
SMILES	Tg IFNy HTS
CCCCOc1ccc(C(=O)NCCc2csc(-c3ccc(OC)cc3)n2)cc1	-110*
CCCN1C(=O)CCc2cc(NS(=O)(=O)c3cccs3)ccc21	5
Cc1nnsc1CN(C)Cc1cnc(-c2cccc3ccccc23)nc1	-5
Cc1ccc(CNC(=O)CN2C(=O)CCc3cc(S(=O)(=O)N4CCCCC4C)ccc32)o1 (configuration not stated)	23
O=C(NCCc1csc(-c2ccc(Cl)cc2)n1)c1cccs1	-79*
COCc1cncc2c1CCN(C(=O)c1cc(C)on1)C2	-1
COc1cc(-c2nc(Cn3ccn4nc(-c5ccc6c(c5)OCO6)cc4c3=O)c(C)o2)cc(OC)c1OC	-30
COc1cc2c(cc1OC)C(Nc1ccc(Br)cc1)=NC1(CCCC1)C2	-85*
CSc1cccc(NC(=O)Cn2c(=O)ccc3cc(S(=O)(=O)N4CCC(C)CC4)ccc32)c1	-65
COc1cc(NC(=O)Cn2c(=O)cc(C(=O)N3CCOCC3)c3ccccc32)cc(OC)c1	12
CC(C)(C)c1csc(NC(=O)Nc2ccc(Cl)cc2)n1	-103*
O=C(Nc1ccccc1)c1cc([N+](=O)[O-])ccc1Cl	14
Cc1ccc(CN2CCCn3nc(C(=O)N4CCC(N5CCCCC5)CC4)cc3C2=O)cc1	18
C[C@H]1CC(=O)N[C@@H](c2ccccc2)C/C=C\C[C@H](c2ccccc2)NC1=O	-1
Cc1nc(-c2ccc(Cl)cc2)sc1CCNC(=O)C(=O)Nc1ccc2c(c1)OCO2	-90*
O=C(c1ccc(Br)cc1)N1CCc2c([nH]c3ccccc23)C1c1ccccc1 (configuration not stated)	-48
CCCc1ccc(S(=O)(=O)N2CCc3nc(-c4cccc(OC)c4)sc3C2)cc1	2
CN(C)CCCNC(=O)[C@H]1[C@H](CO)[C@H]2Cn3c(ccc(-c4cccnc4)c3=O)[C@@H]1N2C(=O)CC1CC1	1
COc1cc(F)ccc1-c1c(-c2ccccc2)ncn1CCCN1CCCC1=O	-14
Cc1cnccc1N1CCCN(C(=O)C2CC3(CCNCC3)CN2)CC1 (configuration not stated)	-1
Cc1nc2ncccn2c1C(=O)N1CCCC2(C1)C(=O)Nc1ccccc12 (configuration not stated)	-82*
CCCc1cc(=O)[nH]c(SCC(=O)N2CCN(c3ccccc3OC)CC2)n1	27
CNc1cc(-c2ccc(CN)cn2)c2cc[nH]c2n1	1

Screens (PubChem BioAssay)
